Data reported in PubChem BioAssay (NCATS).
Inconclusive results are not listed. Activity calls are given as the source filed them. Calls follow the shape of the dose curve; as a rule, active = well fitted cell-killing curve with a large enough effect; inconclusive = small, poorly fitted or top-dose-only effect, or effect the other way; inactive = flat fitted curve, though single readings scatter. Where a SMILES comes first, the peptide text is derived from it. The star is where a group is joined. Cbz = O=C(OCc1ccccc1)*; CH2F = FC*

Tests used:
Assay in all cases: Primary qHTS to identify gynecologic anti-cancer compounds using libraries of approved drugs and bioactive compounds (AID 1345084); also: nearly all actives have a fitted effect of over 55% in size
Conditions in all cases: Gynecologic cancer cell panel viability, ATPlite luminescence, 48 h; series mostly up to 57.5 µM
OV90 = tested on: OV90
In short: (§1)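 Measured: luminescence after ATPlite addition (15 min, RT). Exposure: 48 h, 37 C, 5% CO2.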

PA-1 = tested on: PA-1
In short: as §1

SKOV3 = tested on: SKOV3
In short: as §1

Tov-21-G = tested on: Tov-21-G
In short: as §1

Tov112D = tested on: Tov112D
In short: as §1
% is scaled to controls: 0 for no effect and ±100 for the full control effect.

COC(=O)CC[C@H](NC(=O)[C@H](CC(C)C)NC(=O)OCc1ccccc1)C(=O)N[C@@H](Cc1cnc[nH]1)C(=O)N[C@@H](CC(=O)OC)C(=O)CF (Cbz-LE(OMe)HD(OMe)-CH2F)
inactive: activity change, negative = cytotoxicity (OV90) 0.73% [at 11.6 µM] | activity change, negative = cytotoxicity (PA-1) -3.2% [at 11.6 µM] | activity change, negative = cytotoxicity (SKOV3) -4.39% [at 11.6 µM] | activity change, negative = cytotoxicity (Tov-21-G) 4.92% [at 11.6 µM] | activity change, negative = cytotoxicity (Tov112D) 6.4% [at 11.6 µM]

COc1ccc(N2CCN(CCCNC(=O)Cn3c(=O)c4cccn4c4c(C)ccnc43)CC2)cc1
inactive: Potency (OV90) | Potency (PA-1) | Potency (SKOV3) | Potency (Tov-21-G) | Potency (Tov112D)

COc1c(O)cc2c(c1O)C(=O)O[C@H](C)[C@H]2O
inactive: Potency (OV90) | Potency (PA-1) | Potency (SKOV3) | Potency (Tov-21-G) | Potency (Tov112D)

CCOc1nc2c(N)ncnc2n1CC
inactive: Potency (OV90) | Potency (PA-1) | Potency (SKOV3) | Potency (Tov-21-G) | Potency (Tov112D)

CC1(C)O[C@H]2CC(=O)OC[C@@]23C1=C(O)C(=O)[C@]1(C)C3CC[C@@]2(C)[C@H](c3ccoc3)OC(=O)[C@H]3O[C@]321 (stereo not given in full)
inactive: Potency (OV90) | Potency (PA-1) | Potency (SKOV3) | Potency (Tov-21-G) | Potency (Tov112D)

CC(C)=CCc1c(O)cc2oc3cc(C)cc(O)c3c2c1C
inactive: Potency (OV90) | Potency (PA-1) | Potency (SKOV3) | Potency (Tov-21-G) | Potency (Tov112D)

N#CN1CCC[C@@H](n2nc(-c3ccc(Oc4ccc(F)cc4F)cc3)c(C(N)=O)c2N)C1
inactive: Potency (OV90) | Potency (PA-1) | Potency (SKOV3) | Potency (Tov-21-G) | Potency (Tov112D)

C/C(=C\CCC(C)CCO)C(=O)OC[C@H]1O[C@@H](O[C@@H]2OC=C(C(=O)O)[C@H]3CC[C@](C)(O)[C@@H]23)C(O)[C@@H](O)C1O (stereo not given in full)
inactive: Potency (OV90) | Potency (PA-1) | Potency (SKOV3) | Potency (Tov-21-G) | Potency (Tov112D)
